# p53 reactivator = qHTS assay for re-activators of p53 using a Luc reporter; H1299 p53-A138V BP100-luciferase reporter, luminescence, 24 h; Potency, µM (series often up to 92.2 µM), for the others: at the highest dose activity change, positive = activation, hits mostly activators; hit rate 0.063% among 320,000; AID 504706, 2011; also: % of control where 0% means no effect; nearly all actives have a fitted effect of over 45% in size
#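 p53-null H1299 cells stably carrying temperature-sensitive p53-A138V and a BP100-luciferase reporter were pinned with compounds (4-point, 1:5 series) and held 24 hrs at 37 deg C. Luminescence was read 10 min after detection reagent.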
# Rab9 prom act = qHTS Assay for Rab9 Promoter Activators | Huh7 Rab9 promoter-luciferase reporter, luminescence, 24 h | Potency, µM (series often up to 9.22 µM), for the others: at the highest dose activation, negative = inhibition, usual class: activators | hit rate 2.8% among 320,000 | AID 485297, 2010; also: % of control where 0% means no effect; nearly all actives have a fitted effect of over 60% in size
#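 Huh7 reporter line, Rab9 promoter upstream of luciferase. Compound exposure 24 h at 37 °C in reduced-serum medium with 10% FBS. Read-out: luminescence.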
# NPC1 promoter act = qHTS Assay for NPC1 Promoter Activators | Huh7 NPC1 promoter luciferase reporter, 24 h | hit rate 2.4% among 320,000 | Potency, µM (series often up to 9.22 µM), without a hit: at the top dose activation, hits mostly activators | AID 485313, 2010; also: % of control where 0% means no effect; nearly all actives have a fitted effect of over 60% in size
#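 Luciferase expression driven by the NPC1 promoter was measured in stably transfected Huh7 cells after a 24 h compound incubation, using a luciferase reagent and a luminescence read.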
# SMN2 splice enh = qHTS Assay for Enhancers of SMN2 Splice Variant Expression. HEK293 SMN2-luciferase splicing reporter, luminescence, 30-36 h. Potency, µM (top dose mostly 46.1 µM), without a hit: at the top dose activity change, positive = activation, hits mostly activators. AID 1458, 2008. hit rate 2.8% among 210,000; also: % of control where 0% means no effect; nearly all actives have a fitted effect of over 55% in size
#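 HEK293 cells carry an SMN2 […]–luciferase reporter in which exon 7 inclusion puts luciferase in frame. Cells were plated 10-12 h before compound addition, then incubated 30-36 h at 37C. ONE-Glo luminescence was read; sodium butyrate at 4.5 mM final served as control.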
# ELG1 genotoxic = qHTS screen for small molecules that induce genotoxicity in human embryonic kidney (HEK293T) cells expressing luciferase-tagged ELG1; HEK293T ELG1-luciferase reporter, luminescence, 16 h; Potency, µM (series often up to 46 µM), for the others: top-dose activity change, positive = activation, actives largely listed as activators; hit rate 1.3% among 330,000; also: % of control where 0% means no effect; nearly all actives have a fitted effect of over 60% in size
#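 After overnight (16 hr) compound treatment at 37 °C, ELG1-luciferase HEK293T cells were lysed with ONE-Glo; luminescence quantified 30 min later at room temperature.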
# FLuc modulator = qHTS profiling assay for firefly luciferase inhibitor/activator using purifed enzyme and Km concentrations of substrates (counterscreen for miR-21 project). Luciferin 4-monooxygenase (Photinus pyralis), P08659. purified FLuc, Km substrates, luminescence inhibition. Potency, µM (highest dose often 57.5 µM), for the others: at the highest dose activity change, negative = inhibition, hits mostly inhibitors. hit rate 6.9% among 360,000. AID 588342, 2011;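 also: plate controls were vehicle for no effect and reference inhibitor for full effect; nearly all actives have a fitted effect of over 55% in size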
# Target sequence (P08659 whole entry, looked up): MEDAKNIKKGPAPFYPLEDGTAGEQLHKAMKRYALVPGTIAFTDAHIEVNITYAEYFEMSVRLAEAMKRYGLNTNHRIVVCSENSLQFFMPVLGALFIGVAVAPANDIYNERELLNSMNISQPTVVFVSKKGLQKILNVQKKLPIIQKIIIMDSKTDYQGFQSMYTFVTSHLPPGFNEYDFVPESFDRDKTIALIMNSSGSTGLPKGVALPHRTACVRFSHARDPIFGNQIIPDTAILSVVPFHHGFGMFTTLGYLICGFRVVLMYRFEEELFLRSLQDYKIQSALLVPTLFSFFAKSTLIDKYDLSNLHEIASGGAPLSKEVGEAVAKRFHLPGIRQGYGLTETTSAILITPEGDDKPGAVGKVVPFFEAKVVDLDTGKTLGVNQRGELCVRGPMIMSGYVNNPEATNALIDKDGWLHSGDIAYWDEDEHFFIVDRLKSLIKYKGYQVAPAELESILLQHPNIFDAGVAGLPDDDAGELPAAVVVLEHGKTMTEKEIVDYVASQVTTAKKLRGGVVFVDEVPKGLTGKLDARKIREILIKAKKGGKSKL
#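 Purified P. pyralis luciferase (10nM final) with 10uM D-luciferin and 10uM ATP (Km levels) in 50mM Tris acetate pH 7.5, 10mM Mg acetate, 0.01% Tween-20, 0.05% BSA; qHTS 6-point titration, ~60 µM downward; luminescence read.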
# * = called active by the depositor; ? = inconclusive; nt = no result shown; [ ] = dose if it differs, or a comment. The list is not random: actives were taken first. Their share in the collection is about 7.3%. Calls follow the shape of the dose curve; as a rule, active = well fitted curve in the direction sought with a large enough effect; inconclusive = small, poorly fitted or top-dose-only effect, or another doubt; inactive = no such curve, though single readings can be large; an effect the other way counts as inactive or inconclusive. Potency is read from the fitted curve at half-maximal effect.
SMILES,p53 reactivator,Rab9 prom act,NPC1 promoter act,SMN2 splice enh,ELG1 genotoxic,FLuc modulator
CCOC(=O)c1ccc(N=NN(C)C)cc1,19%,?,?,nt,?,19µM*
COc1cnc(-c2ccccn2)nc1N(C)c1ccccc1,?,1%[1.84 µM],0%,nt,21%,11µM*
O=C(O)CN1CCN(Cc2ccccc2F)C1=O,4%,1%,-7%,-40%,0%,-2%
Cc1cc(O)c2c(c1O)C(=O)C(O)=C(O)C2=O,nt,nt,nt,-9%,nt,nt
N#CC1CC(c2ccccc2)=NN1c1ccccc1[N+](=O)[O-] (configuration not stated),1%,3.5µM*,?,22µM*,?,12µM*
COc1cc(/C=C2\C(=O)NN(c3ccc(C)cc3)C2=O)cc([N+](=O)[O-])c1O,-4%,-4%,0%,-8%,1%,27µM*
COc1ccc2c(c1)CC/C(=C/c1ccco1)C2=O,?,3.5µM*,2.2µM*,18µM*,?,0.67µM*
COc1ccc(C(=O)NCC(=O)OCc2csc(-c3ccccc3)n2)cc1,?,0%,1%,-16%,5%,17µM*
Cc1ccc2nc(-c3cccc(Br)c3)cc(C(=O)NC3=NCCS3)c2c1,-3%,0%,-1%,9%,-9%,5.4µM*
Cc1cccc(C(=O)O/N=C/c2c(Cl)n(C)c3ccccc23)c1,1%,1%,-1%,5%,-1%,?
CCOc1ccc(OC(=O)c2c(-c3ccccc3Cl)noc2C)cc1,nt,nt,nt,nt,nt,2%
CC(NC(=O)CCc1nnc(Cc2cccc(C(F)(F)F)c2)o1)C1CC1 (configuration not stated),12%,?,14%,nt,?,27µM*
O=C(Nc1cccc(Cl)c1)OCCOc1ccccc1,nt,?,?,nt,15%,21µM*
COc1ccc(CCNC(=O)c2cc(-c3ccco3)on2)cc1OC,1%,20%,-1%,-29%,21%,-10%
CN1CCN(/N=C/c2ccc(-c3ccccc3)cc2)CC1,?,?,3.5µM*,?,9%,19µM*
CCOc1ccc(-c2cc(C(=O)N3CCN(c4cccc(C)c4)C(C)C3)c3ccccc3n2)cc1 (configuration not stated),nt,nt,nt,nt,nt,2.4µM*
COc1cc(/C=N/N=C2/NC(=O)C(c3ccccc3)S2)ccc1O (configuration not stated),-5%,-3%,-2%,8%,?,?
c1ccc(-c2csc(Nc3ccccn3)n2)cc1,?,1.3µM*,2.2µM*,nt,2.9µM*,1.3µM*
O=C(CN1C(=O)NC2(CCCCC2)C1=O)Nc1ccc2c(c1)OCCCO2,nt,3.2µM*,3.2µM*,nt,?,12µM*
Cc1cc(Cl)ccc1OCC(=O)Nc1nc(-c2cccnc2)cs1,-1%,9%,-3%,nt,14%,-2%
CC(C)C(=O)Nc1nc2ccc(S(C)(=O)=O)cc2s1,26%,18%,14%,27%,-2%,?
COc1ccc(NC(=O)c2c(-c3ccc(C)cc3)nnc3ccccc23)c(OC)c1,nt,nt,nt,nt,nt,-12%
Cc1ccc(/C=N/NC(=O)c2csc3c2CCCC3)cc1,?,24%,0%,24%,?,11µM*
O=C1NN(c2ccc(Cl)cc2)C(=O)/C1=C\c1ccc(-c2cccc(C(=O)O)c2)o1,9%,14%,7%,26%,15%,17µM*
COc1ccc(Cn2c(C3CC3)nc3ccc(NC(=O)c4ccco4)cc3c2=O)cc1,?,21%,3.2µM*,?,?,15µM*
SMILES,p53 reactivator,Rab9 prom act,NPC1 promoter act,SMN2 splice enh,ELG1 genotoxic,FLuc modulator
OCc1nc2ccccc2n1CCCOc1ccc(Br)cc1,nt,nt,nt,-9%,nt,11µM*
CC(C)(C)Nc1nc(-c2ccc3c(c2)CCN3C(=O)C2CC2)cs1,?,?,1.8µM*,nt,?,3µM*
CCOc1ccc2ccccc2c1/C=N/NC(=O)CNC(=O)C(c1ccccc1)c1ccccc1,0%,0%,0%,28%,-6%,2%
N=C(N)SCc1cc(Cl)cc(Cl)c1O,nt,nt,nt,-12%[9.22 µM],nt,nt
COc1ccc(/C=N/NC(=S)Nc2ccccc2)cc1COc1ccc(Br)cc1,5%,-10%,2%,nt,-2%,4%
COCCN=c1scc(-c2cccs2)n1/N=C(\C)c1ccco1,4%,2.5µM*,?,?,12%,9.5µM*
CC(=O)N1CCC(=NNc2nc3ccccc3s2)CC1,17%,4µM*,26%,10%,11%,17µM*
c1ccc(-n2ncc3c(NCc4ccco4)ncnc32)cc1,20%,?,?,nt,10µM*,24µM*
CC(=O)N1CCCN(Cc2cn(-c3ccc(C)cc3)nc2-c2ccc(F)cc2)CC1,-3%,1%,-6%,nt,0%,?
Cc1noc(C)c1C(=O)Nc1nc(C23CC4CC(CC(C4)C2)C3)cs1,0%,1%,-1%,-11%,-9%,5%
O=[N+]([O-])c1cc([N+](=O)[O-])c(Oc2cc(F)ccc2F)cc1NN1CCCCC1,9%,0%,-2%,nt,1%,2%
COc1cccc(/C=N/NC(=S)NC2CC3CC2C2C=CCC32)c1O (configuration not stated),7%,-2%,0%,nt,7%,5.4µM*
c1ccc2oc(SCc3cn4ccsc4n3)nc2c1,?,3.5µM*,2.8µM*,?,?,9.5µM*
Cc1nc2ccccn2c(=O)c1NC(=O)c1ccc(F)c(F)c1,nt,nt,nt,nt,nt,4%
O=C(OCC(=O)c1ccccc1Br)c1ccncc1,6%,-3%,0%,4%,-7%,11µM*
Nc1ccc(Oc2ccc3c(c2)OCO3)cc1,9%,9%,15%,6%,-8%,0%
COc1cc(/C=C2/CCc3ccccc3C2=O)cc(OC)c1OC,?,-2%,1%,-53%,-6%,?
CC1CCN(c2ccc(-c3cccc(NS(=O)(=O)c4ccc(Cl)s4)c3)nn2)CC1,nt,nt,nt,nt,nt,0.85µM*
O=C(/C=C/Nc1ccccc1Oc1ccccc1)c1ccco1,23%,-4%,2%,-1%,0%,-26%
CSc1cccc(NC(=S)N2CCC(c3ccccc3)C2)c1 (configuration not stated),22%,14%,18%,nt,13%,15µM*
O=C(Nc1ccc(N2CCOCC2)cc1)c1cc2ccccc2o1,?,1.8µM*,3.5µM*,2.8µM*,?,5.4µM*
COc1ccc2nc(NC(=O)c3ccc(-n4nc(C)cc4C)cc3)sc2c1,-4%,7%,-2%,-23%,11%,0%
O=C(Nc1ccc2c(c1)OCO2)c1cccs1,nt,nt,nt,?,nt,13µM*

# High-throughput results as filed in PubChem BioAssay.
